# In PubChem BioAssay AID686978 (National Center for Advancing Translational Sciences (NCATS), 2013):
# Values joined by “and” are separate entries in the source; they are usually repeats but may differ in a detail not shown here. Equal values may be shown once. Among all 420,000 compounds or so, about 64,000 (15%) were called active. Another 27% or so got no clear call; they are omitted. The call rests on the fitted dose curve; in most records, active means well fitted inhibition curve with a large enough effect; inconclusive means small, poorly fitted or top-dose-only effect; inactive means flat fitted curve, though single readings scatter. A selection follows.
# Assay: qHTS for Inhibitors of human tyrosyl-DNA phosphodiesterase 1 (TDP1): qHTS in cells in absence of CPT; further: nearly all actives have a fitted effect of over 55% in size
# Conditions: DT40 Tdp1-/- hTDP1 cells, no CPT, ATP luminescence, 48 h; activity change, negative = growth inhibition: at 46.2 µM (top of the series)
# Outline: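 Growth of hTDP1-complemented DT40 Tdp1-knockout cells is measured by ATP luminescence after at least 48 hr compound exposure at 37 °C, with DMSO substituting for the 20 nM CPT used in the parallel screen.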
# On the % scale 0 is the no-effect control and ±100 the full control effect; potency means the concentration at half of the fitted maximal effect.
SMILES,"activity change, negative = growth inhibition",Potency
COc1ccc(/C(C)=N/N2CCOCC2)c(O)c1,4.06% (inactive),
CC(C)C(c1nnnn1Cc1ccccc1)N1CCC(C(N)=O)CC1 (centres undefined),6.13% (inactive),
Cc1cc2nc(-c3ccc(F)cc3)c(Cc3ccsc3)n2c(C)c1Br,,11.6 µM (active)
OCC[C@H]1C[C@@H](O)[C@H](O)[C@@]2(OCCc3ccccc32)O1,-12.8% (inactive),
O=C(NC1Cc2ccccc2C1)c1cc(COc2cccc(C(F)(F)F)c2)on1,-11.7% (inactive),
Cc1ccc(C)c(NC(=O)COC(=O)Cn2c(C)csc2=O)c1,-18.8% (inactive),
COc1ccc(CCNC(=O)/C(C#N)=C2\N=C(NC(=O)c3cccs3)c3ccccc32)cc1,,10.3 µM (active)
Cc1ccccc1OCc1nc2c3cnn(-c4ccccc4F)c3ncn2n1,-20.3% (inactive),
Cc1cc(C)n2nc(SCC(N)=O)nc2n1,,inactive
COc1ccc2cc(S(=O)(=O)Nc3ccccn3)ccc2c1,-15.8% (inactive),
CC(C)C[C@H]1CN([C@@H](CC(C)C)CN2CCC[C@@H]2CN2C(=O)C(=O)NC[C@@H]2Cc2ccccc2)C(=O)C(=O)N1CCc1ccccc1,,16.4 µM (active)
COc1ccc(N2CCN(C(=O)CNS(=O)(=O)c3ccc(C)c(C)c3)CC2)cc1,-16.1% (inactive),
CC[C@]1(O)C[C@@H]2CN(CCc3c([nH]c4ccccc34)[C@@](C(=O)OC)(c3cc4c(cc3OC)N(C)[C@H]3[C@@](O)(C(=O)OC)[C@H](OC(C)=O)[C@]5(CC)C=CCN6CC[C@]43[C@@H]65)C2)C1,,51.7 nM (active) and 59.6 nM (active) and 82 nM (active)
Cc1ccc2cccc(NC(=O)C(C)Oc3ccc(C)c(C)c3)c2n1 (centres undefined),-72.3% (inactive),
Cc1nnc(SCC(=O)NCc2cccs2)[nH]c1=O,10.3% (inactive),
Cc1c(/C=N\NC(=O)c2cc3ccccc3o2)c2ccccc2n1C,,3.66 µM (active)
C=CCNC(=S)N/N=C/c1ccc(OCc2ccccc2)cc1,0.63% (inactive),
CCOC(=O)NC(=O)CSc1nnc(SCCC(=O)O)s1,-12.6% (inactive),
Cc1ccc(Cl)cc1NC(=O)Cc1ccc(-n2c(C)nc3cccnc32)cc1,,23.1 µM (active)
COc1ccccc1NC(=O)C[n+]1ccccc1,-2.16% (inactive),
CCC(=O)Nc1cccc(NC(=O)c2cccnc2)c1,7.17% (inactive),
CC(=O)NC(=S)Nc1ccc(NC(=O)c2cccnc2)cc1,7.62% (inactive),
CN1CCN(NC(=O)c2ccc(S(=O)(=O)N3CCCCCC3)cc2)CC1,-18.3% (inactive),
CCc1ccc(NC(=O)CS(=O)CC(=O)N2CCN(c3ccccc3F)CC2)cc1 (centres undefined),-0.775% (inactive),
CCc1c(C)nc(N)n2c(SCC(=O)NC3CCCCC3)nnc12,-6.99% (inactive),

SMILES,"activity change, negative = growth inhibition",Potency
Cc1[nH]n(-c2ccccc2)c(=O)c1/C=N/NC(=O)c1ccoc1C,,1.84 µM (active)
COC(=O)[C@]12CCCCC=C1N(Cc1ccco1)C(=O)[C@H](CC(=O)NCCCCc1ccccc1)C2,,16.4 µM (active)
COCC(=O)Nc1cc(C(=O)OC)cc(C(=O)OC)c1,-2.97% (inactive),
CC(C)(C)c1ccc(S(=O)(=O)NC(=O)C2(C)CCN2C(=O)CC2CC2)cc1 (centres undefined),-2.27% (inactive),
COc1ccc(C)cc1NC(=S)N1CCOCC1,5.24% (inactive),
COc1cc(F)ccc1-c1cc(C(=O)NCC2CCCCC2)[nH]n1,-23.8% (inactive),
Cc1cc(Cl)c(S(=O)(=O)N(C)C)cc1OCC(N)=O,-0.809% (inactive),
CCOc1cc(C)ccc1OCc1nnc(SCC(=O)Nc2cccc(C(=O)O)c2)n1-c1ccccc1,20.3% (inactive),
CCOC(=O)c1ccc(NC(=O)Cn2nnc(-c3ccc(C)cc3)n2)cc1,-24% (inactive),
C=CCN1C(=O)C(Cc2cccc(Cl)c2)S/C1=N/N=C/c1ccco1 (centres undefined),-27.6% (inactive),
Cc1ccc(S(=O)(=O)NCCC(c2ccccc2)c2ccccc2)cc1C(=O)O,,inactive
COc1cccc(CNC(=O)Cn2ncn3c(cc4ccccc43)c2=O)c1,-13.4% (inactive),
CC1CCCC(C)N1/N=C/c1ccccc1OC(F)F (centres undefined),-23.5% (inactive),
Cc1ccccc1CN1C(=O)CSCC1(C)C(=O)Nc1c(C)cccc1C (centres undefined),-2.46% (inactive),
Cc1ccc(C(C(=O)NC2CCCC2)N(Cc2ccco2)C(=O)CCC(=O)Nc2ccccn2)cc1 (centres undefined),,16.4 µM (active)
COc1ccc(Nc2ncc(C(=O)N3CCN(c4ccccc4OC)CC3)c3ccccc23)cc1,,25.9 µM (active) and 5.8 µM (active)
COc1ccc(N2CCN(S(=O)(=O)c3cc4c5c(c3)C(C)C(=O)N5CCC4)CC2)cc1 (centres undefined),-23.2% (inactive),
CC1CCCN(C(=O)c2cc(-c3ccco3)nc3ccccc23)C1 (centres undefined),-13.8% (inactive),
C#CCOCCOCCOCCNc1nc(N2CCN(C(=O)C([C@@H](C)CC)n3cc(C(N)COC(=O)C(F)(F)F)nn3)CC2)nc(N2CCN(C(=O)[C@H](CCCCN)n3cc(C(N)CC(C)C)nn3)CC2)n1 (some centres undefined),-1.26% (inactive),
CC(=O)Nc1cccc([N+](=O)[O-])c1,0.516% (inactive),
CC(C)CN(C(=O)CSc1ncnc2sccc12)C1CCS(=O)(=O)C1 (centres undefined),2.24% (inactive),
COc1cccc(CN(C)CC2CCCN(CCc3ccc(Cl)cc3)C2)c1OC (centres undefined),,20.6 µM (active)
CCc1ccc(C(CNc2nc(C(F)(F)F)nc3ccccc23)N(C)C)cc1 (centres undefined),,18.4 µM (active)
CCOC(=O)c1ccccc1C(=O)N1CCOCCOCCOCC1,-14.8% (inactive),
CC(=O)N1c2ccc(S(=O)(=O)N3CCC(C(=O)NCc4ccc(F)cc4)CC3)cc2CC1C (centres undefined),-11.9% (inactive),

SMILES,"activity change, negative = growth inhibition",Potency
COc1cc2c(cc1/C=C1/NC(=O)N(c3ccccc3)C1=O)OCO2,-17.6% (inactive),
CSCC[C@H](NC(=O)CCCn1nnc2ccccc2c1=O)C(=O)O,2.85% (inactive),
CN(C)S(=O)(=O)c1ccc(NC(=O)COC(=O)Cn2[nH]c(=O)c3ccccc3c2=O)cc1,4.3% (inactive),
CC(C)=C(NC(=O)c1ccco1)C(=O)NCCc1nc2ccccc2[nH]1,-3.68% (inactive),
CCc1ccccc1NC(=O)CSc1nnc(-c2ccncc2)o1,-5.21% (inactive),
O=C(C(=O)N1CCN(c2ccccc2)CC1)c1ccc2c(c1)OCO2,-5.22% (inactive),
O=C(Nc1cccnc1)c1noc2c1CCCCC2,-19.8% (inactive),
O=C(NN=Cc1ccccc1O)NN=Cc1ccccc1O,,5.8 µM (active)
Cc1nnc(SCC(=O)N2CCOCC2)[nH]c1=O,0.581% (inactive),
CS(=O)(=O)c1ccc(C(=O)OCC(=O)NNC(=O)COc2ccc(Cl)cc2)cc1,-4.53% (inactive),
COC(=O)c1cn(C(=O)c2ccc(Cl)cc2)c2ccccc12,-12.8% (inactive),
CCOc1ccc(CCNC(=O)c2cc3c(=O)n(C)c4ccccc4c3n2C)cc1,,14.6 µM (active)
CCOC(=O)c1c(NC(=O)c2ccc(S(=O)(=O)N3CCCC(C)C3)cc2)sc2c1CCN(C(C)C)C2 (centres undefined),,10.3 µM (active)
Cc1cccc(-c2noc(CCC(=O)NC3CCCC3)n2)c1,-23.5% (inactive),
COc1cccc(OCC(O)CN2CCN(CCO)CC2)c1 (centres undefined),-8.47% (inactive),
CCN(CC)Cc1c(C(=O)N/N=C/c2cccc(OCc3ccc(F)cc3)c2)nnn1-c1nonc1N,17.5% (inactive),
Cc1cc([N+](=O)[O-])nn1CCCC(=O)Nc1cccnc1Cl,,inactive
NC(=O)c1ccc(NC(=O)COC(=O)c2c3c(nc4ccccc24)/C(=C\c2ccc4c(c2)OCO4)CCC3)cc1,,8.2 µM (active)
CCc1noc(C)c1C(=O)N1CCCC(N2CCN(c3ccc(F)cc3)CC2)C1 (centres undefined),-6.06% (inactive),
COc1ccc(NC(=O)N(C)C[C@@H]2OCc3cn(nn3)CCCC(=O)N([C@H](C)CO)C[C@H]2C)c(OC)c1,-14.2% (inactive),
COC1=C/C(=C/c2c(N)n3nc(CC(=O)N4CCOCC4)sc3nc2=O)C=CC1=O,-9.01% (inactive),
O=C(O)C1C2C=CC(C2)C1C(=O)N1CCN(CCO)CC1 (centres undefined),1.64% (inactive),
Cc1cccc([C@@H]2[C@@H]3C(=O)N(Cc4ccccc4)C(=O)[C@@H]3[C@]3(Cc4ccc(Cl)cc4)C(=O)N(c4cccc(Cl)c4)C(=O)N23)c1,-6.02% (inactive),
COC(=O)C[C@H]1C=C[C@@H](NS(=O)(=O)c2ccc(C)cc2)[C@@H](CO)O1,1.99% (inactive),
CN(C)c1ccc(/C=c2\[nH]c(=O)/c(=C/c3ccc(N(C)C)cc3)[nH]c2=O)cc1,-15.2% (inactive),

SMILES,"activity change, negative = growth inhibition",Potency
CC(C)(C)NC(=O)CSC(=Nc1ccccc1F)NC#N,,16.4 µM (active)
COc1ccccc1NC(=O)C1CCCN1S(=O)(=O)c1ccc(Cl)cc1 (centres undefined),,16.4 µM (active)
Cc1cc(Cl)ccc1C(=O)C1CCCN(C(=O)c2ccc3c(c2)OCO3)C1 (centres undefined),,8.2 µM (active)
Cc1ccc(NS(=O)(=O)c2cccs2)cc1S(=O)(=O)N1CCCCCC1,-28.3% (inactive),
CCN(C(=O)COC(=O)c1cc(S(=O)(=O)N2CCc3ccccc32)ccc1OC)C1CCS(=O)(=O)C1 (centres undefined),0.801% (inactive),
COC(=O)c1ccc(C)c(NC(=O)Cn2c(C)csc2=O)c1,23.5% (inactive),
CSc1ccccc1OCc1cc(C(=O)N2C[C@H]3CC[C@H]2C3)no1,-22% (inactive),
O=C(Nc1ccc(F)cc1)C1CCCN(S(=O)(=O)c2ccc(-n3cnnn3)cc2)C1 (centres undefined),3.32% (inactive),
CCOc1ccccc1Nc1ccc(C(=O)O)cc1[N+](=O)[O-],8.42% (inactive),
CC(=O)c1ccc(NC(=O)Nc2ccc([N+](=O)[O-])cc2C)cc1,,16.4 µM (active)
CCN(CC)P(=O)(/C(Cl)=C\Nc1c(C)n(C)n(-c2ccccc2)c1=O)N(CC)CC,-4.15% (inactive),
CC(C)COc1ccc(C(=O)OCC(=O)NCCC2=CCCCC2)cc1,-16.4% (inactive),
O=C(/C=C/c1ccc(Cl)c([N+](=O)[O-])c1)c1ccc(O)cc1,,4.61 µM (active)
CN1CCC(N(C)C(=O)c2ccc(Cl)c(S(=O)(=O)Nc3ccc(Cl)cc3)c2)CC1,10.5% (inactive),
COc1ccc2oc(N)c(C=O)c(=O)c2c1,0.424% (inactive),
CSc1ncccc1C(=O)Nc1nc2ccc(F)cc2s1,-12% (inactive),
CCCCc1ccc(NC(=S)N2CCCC(CO)C2)cc1 (centres undefined),-12.3% (inactive),
COc1ccc(C(=O)Nc2c(N)nc(SCC(=O)N3CCC(C)CC3)[nH]c2=O)cc1OC,2.88% (inactive),
C[C@@H](O)c1nc2ccccc2n1N,10.4% (inactive),
O=C(CN1CCOCC1)Nc1c(-c2ccccc2)c2cc(Br)ccc2[nH]c1=O,-15.2% (inactive),
O=C(Oc1ccc(F)cc1)N1CCOCC1,-8.36% (inactive),
Cc1nc(N)[nH]c(=O)c1Oc1cccc(C(F)(F)F)c1,,inactive
CC(C)(C)c1ccc(Oc2ccc(N)cc2)cc1,-18.1% (inactive),
CCN(CC(=O)NC(=O)NCc1ccccc1)Cc1nc2ccccc2c(=O)[nH]1,-25.3% (inactive),
